About 79,000 compounds went through this panel and 15% of them were active in at least one assay; those are over-represented in the sample as a whole. Rule as the data show it: active = growth inhibition above about 70%; inactive = the rest.
Tests used:
[1] = NCI Yeast Anticancer Drug Screen. Data for the rad50 strain (AID 155);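 also: 0% = growth of vehicle-only cultures of the same strain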; conditions: S. cerevisiae rad50 strain growth inhibition, stronger effect = higher value; at 50.0 µM unless noted
In short: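 Readout: growth inhibition relative to vehicle-treated cultures. Compound exposure was carried out in a genetically defined yeast strain deficient in DNA damage repair.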

[2] = NCI Yeast Anticancer Drug Screen. Data for the mec2-1 strain (AID 157); conditions: S. cerevisiae mec2-1 strain, stronger effect = higher value; at 50.0 µM unless noted
In short: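 Yeast mec2-1 mutant treated with compound. Readout: growth inhibition vs vehicle controls.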

[3] = NCI Yeast Anticancer Drug Screen. Data for the sgs1 mgt1 strain (AID 161);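 also: 0% = growth of cultures given vehicle only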; conditions: S. cerevisiae sgs1 mgt1 strain, stronger effect = higher value; at 50.0 µM unless noted
In short: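 Genetically altered yeast, compound exposure, growth inhibition relative to vehicle.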

[4] = NCI Yeast Anticancer Drug Screen. Data for the cln2 rad14 strain (AID 165);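 also: 0% = growth equal to vehicle treated cultures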; conditions: S. cerevisiae cln2 rad14 strain, stronger effect = higher value; at 50.0 µM unless noted
In short: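 cln2 rad14 yeast strain; compound exposure; growth inhibition read vs vehicle controls.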

[5] = NCI Yeast Anticancer Drug Screen. Data for the bub3 strain (AID 167); conditions: S. cerevisiae bub3 mutant strain, stronger effect = higher value; at 50.0 µM unless noted
In short: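 Readout: yeast growth inhibition, expressed relative to vehicle-only wells. The test organism is a mutant strain from a panel with lesions in DNA repair or checkpoint genes.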

[6] = NCI Yeast Anticancer Drug Screen. Data for the mlh1 rad18 strain (AID 175); conditions: S. cerevisiae mlh1 rad18 strain growth inhibition, stronger effect = higher value; at 50.0 µM unless noted
In short: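 Yeast w/ defined DNA-repair lesions; compound exposure; growth vs vehicle controls → % inhibition.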

Measured: growth inhibition

C1CCC2=NCCCN2CC1
inactive: [1] -13.8% | [2] -23% | [3] 10.6% | [4] -4.8% | [5] 11.8% | [6] -1%

Nc1ccccc1SC(CC(=O)c1ccc(-c2ccccc2)cc1)c1ccco1 (stereo not drawn)
inactive: [1] -18.4% | [2] -30.6% | [3] 17% | [4] -9.2% | [5] -7.6% | [6] -31.7%

N=C(N)SCc1ccc(Oc2ccc(CSC(=N)N)cc2)cc1
inactive: [1] 0.4% | [2] 1.45% | [3] -4.5% | [4] 0.5% | [5] -2.4% | [6] 15.3%

Cn1nnnc1NCc1ccccc1
inactive: [1] -2.55% | [2] 5.35% | [3] -5.85% | [4] -24.6% | [5] -2% | [6] 5.15%

COc1ccc(C2=N/C(=C\c3ccccc3)C(=O)O2)cc1
inactive: [1] -4.05% | [2] 8.6% | [3] 28.4% | [4] -22.4% | [5] -4% | [6] -0.9%

CCOC(=O)c1c(SCc2ccccc2)nc2c3ccccc3ccn12
inactive: [1] -18.2% | [2] -18.6% | [3] -29.9% | [4] -1.15% | [5] -20.9% | [6] -57.5%

Cn1c2ccccc2c2nnc(NCCCO)nc21
inactive: [1] 18.9% | [2] 21.7% | [3] 18.8% | [4] 43.3% | [5] 25% | [6] 11.2%

COC(=O)C1(C)CCCC2(C)C1CCC1(O)C(O)C(C(C)C)=CCC21 (stereo not drawn)
inactive: [1] 4.3% | [2] -2.35% | [3] 2.55% | [4] -2.25% | [5] -1.95% | [6] 20.2%

From PubChem BioAssay (NCI)
